Source: PubChem BioAssay
Calls of active or inactive are those of the source.

experiment: small-molecule binders of probe aLefty1, primary screen, biochemical, small-molecule microarray, 635/667 nm fluorescence (AID 1153); settings: higher = more signal;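 further: score merges spot fluorescence with signal-to-noise ratio from the scanned slide images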

SMILES | composite z-score
Cc1ccc(C(C)CC(O)C2C=CC3C(=O)N(c4ccccc4)C(=O)C3N2Nc2ccc([N+](=O)[O-])cc2)o1 (stereo not drawn) | 0.218
COCCOC(=O)N1C(=O)[C@@]2(c3cc(C#CCCO)ccc31)[C@H](C(=O)Nc1nc3ccccc3s1)[C@H]1C(=O)O[C@H](c3ccccc3)[C@H](c3ccccc3)N1[C@@H]2c1ccc(OCCO)cc1 | 0.352
CCCCC(O)C1C=CC2C(=O)N(c3ccccc3)C(=O)C2N1Nc1ccccc1F (stereo not drawn) | 0.328
[N-]=[N+]=Nc1ccccc1C[C@]1(C(=O)NCC(O)CO)N=C(c2ccc(OCCCO)cc2)O[C@H]1c1ccccc1N=[N+]=[N-] (stereo partly drawn) | -0.0295
C=C(CCCC)/C(=C/C[C@@H](OC(C)=O)c1ccccc1OCCO)c1cnc2ccccc2c1 | 0.082
OC([C@@H]1CC(c2ccccc2)=NO1)[C@H]1CC(c2ccccc2)=NO1 (stereo partly drawn) | 0.139
[N-]=[N+]=NCc1ccccc1[C@H]1OC(c2ccc(OCCCO)cc2)=N[C@@]1(Cc1ccccc1)C(=O)NCc1ccccc1 | 0.22
O=C(NCc1ccccc1)[C@@H]1c2ccccc2C(=O)N(CC23CC4CC(CC(C4)C2)C3)[C@H]1c1ccc(CO)cc1 | -0.538

experiment: PSAC antagonists in infected red cells, primary screen, cell-based, P. falciparum Indochina, OD700, 1 h (AID 1154); settings: P. falciparum Indochina infected RBC osmotic lysis, higher = more signal, called active from +8 up or from −8 down

SMILES | z-score
O=C1C2C=CC(C(O)C3CCCCC3)N(Nc3ccc([N+](=O)[O-])cc3)C2C(=O)N1c1ccccc1 (stereo not drawn) | 21.3 (active)
C=CCNC(=O)[C@H]1[C@@H]2C(=O)O[C@@H](c3ccccc3)[C@@H](c3ccccc3)N2[C@@H](c2ccc(OCCO)cc2)[C@]12C(=O)N(C(=O)OCCOC)c1ccccc12 | 5.52 (inactive)
O=C1C2C=CC(C(O)c3c(F)cccc3Cl)N(Nc3ccccc3)C2C(=O)N1c1ccccc1 (stereo not drawn) | 18.7 (active)
CC(C)c1ccc(NN2C(C(O)c3cc(C(F)(F)F)cc(C(F)(F)F)c3)C=CC3C(=O)N(c4ccccc4)C(=O)C32)cc1 (stereo not drawn) | 3.24 (inactive)
[N-]=[N+]=NCc1ccccc1C[C@]1(C(=O)O)N=C(c2ccc(OCCCO)cc2)O[C@H]1c1ccccc1N=[N+]=[N-] | 36.3 (active)
O=C1O[C@H](c2ccccc2)[C@H](c2ccccc2)N2[C@H]1[C@@H](C(=O)NC[C@H](O)c1ccccc1)[C@]1(C(=O)Nc3ccccc31)[C@H]2c1ccc(OCCO)cc1 | 4.2 (inactive)
COC(=O)[C@@]1(Cc2ccc(F)cc2)[C@H]2c3cc(C(=O)N4CCCC4)n(Cc4ccc(C)o4)c3C[C@H]2CN1C(=O)c1ccccc1 | 4.25 (inactive)
COc1ccc([Si](C)(C)[C@H]2[C@H](CCn3cc([C@H](O)c4ccccc4)nn3)O[C@@]3(C(=O)N(Cc4cccc(N5CCOC5=O)c4)c4ccccc43)[C@@H]2C)cc1 | 26.1 (active)
COc1ccc(CCNC(=O)[C@@]2(C)c3ccccc3C(=O)N(Cc3cc(F)cc(C(F)(F)F)c3)[C@H]2c2ccc(CO)cc2)cc1 | 8.08 (active)
O=C1O[C@@H](c2ccccc2)[C@@H](c2ccccc2)N2[C@@H](c3ccc(OCCO)cc3)[C@]3(C(=O)Nc4ccccc43)[C@@H](C(=O)NC[C@H](O)c3ccccc3)[C@H]12 | 6.58 (inactive)
C=C(/C(=C/C[C@@H](OC(C)=O)c1ccc(OCCO)cc1)c1cnc2ccccc2c1)C(C)C | 15.4 (active)
O=C1OCC=C[C@H]2OC34C=CCN(CCN5CCOCC5)C(=O)[C@H]3N(CCCO)C(=O)[C@@H]4[C@@H]12 (stereo partly drawn) | 0.64 (inactive)
C=CC[C@]1(C(=O)NCCCOC)N=C(c2ccc(OCCCO)cc2)O[C@H]1c1ccccc1N=[N+]=[N-] | 33.6 (active)
COCC(=C=CC[C@H](O)c1ccccc1OCCO)C[C@H](O)c1cc(Cl)cc(Cl)c1O | 7.9 (inactive)
COC(=O)c1c(CC[C@@H](CO)NC(=O)N2CCC[C@H]2Cn2cc(-c3ccccn3)nn2)oc(C(C)=O)c1C(=O)OC | 1.58 (inactive)
C=CCN(Cc1ccccc1)C(=O)C(c1cccs1)N(CCOCCO)C(=O)/C=C\C(=O)O (stereo not drawn) | 2.39 (inactive)
CCN(CC)c1ccc(N2CC=CC34O[C@@H]5/C=C\CCCOC(=O)C5[C@H]3C(=O)N(CCO)[C@@H]4C2=O)cc1 (stereo partly drawn) | 0.897 (inactive)
C=CC[C@@]1(C(N)=O)N=C(c2ccc(OCCCO)cc2)O[C@@H]1c1ccccc1CN=[N+]=[N-] | 21.5 (active)
O=C1c2ccccc2[C@](Cc2ccccc2I)(C(=O)NC2CC2)[C@H](c2ccc(CO)cc2)N1C1CCCCC1 | 22.5 (active)
O=C(NCc1ccccc1)[C@@]1(CCS(=O)(=O)c2ccccc2)N=C(c2ccc(OCCCO)cc2)O[C@H]1c1ccccc1 | 26.4 (active)
